Records with an inconclusive call do not appear. Calls of active or inactive are those of the source. Rule for the calls, unless noted: active = hit-call score of the fitted dose curve at least 0.9, where 1 is the maximum; inconclusive = response in the unintended direction; inactive = score below 0.9.
Key:
[1] = target: Estrogen receptor (Homo sapiens) (UniProt P03372); experiment: ATG_hERa_XSP2: Attagene TRANS-FACTORIAL Multi-Species (XSP2) HepG2 Assay for human Estrogen Receptor (ERa) (AID 2283827)
Chain of Estrogen receptor (Homo sapiens) (P03372 whole entry, looked up, the tested form may be a part): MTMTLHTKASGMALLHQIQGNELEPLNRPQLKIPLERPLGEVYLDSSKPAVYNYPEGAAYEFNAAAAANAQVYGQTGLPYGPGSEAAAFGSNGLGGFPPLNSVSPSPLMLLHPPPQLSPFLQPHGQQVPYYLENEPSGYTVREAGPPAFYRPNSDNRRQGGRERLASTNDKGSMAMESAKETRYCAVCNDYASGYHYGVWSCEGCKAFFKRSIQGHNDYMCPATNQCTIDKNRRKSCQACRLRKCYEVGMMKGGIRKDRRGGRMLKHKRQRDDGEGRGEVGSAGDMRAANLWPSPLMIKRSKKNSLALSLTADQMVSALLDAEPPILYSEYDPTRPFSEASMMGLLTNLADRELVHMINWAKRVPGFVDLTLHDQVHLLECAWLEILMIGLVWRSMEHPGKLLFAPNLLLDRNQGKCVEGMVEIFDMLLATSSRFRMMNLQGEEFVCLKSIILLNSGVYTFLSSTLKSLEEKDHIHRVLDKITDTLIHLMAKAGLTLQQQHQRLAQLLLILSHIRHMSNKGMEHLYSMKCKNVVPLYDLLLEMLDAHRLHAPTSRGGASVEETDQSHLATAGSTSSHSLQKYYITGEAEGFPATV
Summary of the method: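 Trans-activation of exogenous human ERa-Gal4 chimera read in HepG2 as reporter transcript after 24 h exposure; medium included 3 nM 6-alpha-fluorotestosterone and 1.5 nM norgestrel. Quantified by RT-PCR with capillary electrophoresis, positive-direction fitting against DMSO.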

[2] = tested on: zebrafish Peroxisome Proliferator-activated Receptor gamma (PPARg), gene 557037; experiment: ATG_zfPPARg_XSP2: Attagene TRANS-FACTORIAL Multi-Species (XSP2) HepG2 Assay for zebrafish Peroxisome Proliferator-activated Receptor gamma (PPARg) (AID 2283833);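 note: reporter mRNA from a zebrafish PPARg GAL4 chimera measured by RT-PCR and capillary electrophoresis; actives increase reporter signal over DMSO so AC50 reflects activation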
Summary of the method: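 Cell-based transactivation of a chimeric zebrafish PPARg-GAL4 receptor was assessed in transiently transfected HepG2 cells after 24 h of treatment. Reporter mRNA induction, detected fluorescently after RT-PCR, was analysed in the positive direction against DMSO.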

[3] = tested on: turtle Thyroid Hormone Receptor, alpha (TRa), gene 101949057; experiment: ATG_trTRa_XSP2: Attagene TRANS-FACTORIAL Multi-Species (XSP1) HepG2 Assay for turtle Thyroid Hormone Receptor, alpha (TRa) (AID 2283834);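 note: hits raise reporter mRNA over the DMSO baseline so AC50 marks activators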
Summary of the method: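 Gain-of-signal reporter transcription measured in transiently transfected HepG2 at 24 h post-dose. Fluorescent RT-PCR products were resolved by capillary electrophoresis and compared with DMSO vehicle.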

[4] = ATG_M_61_XSP2: Attagene TRANS-FACTORIAL Multi-Species (XSP2) HepG2 Assay for M61 Transcription Factor (Internal Marker) (AID 2283835; active = hit-call score of the fitted dose curve at least 0.9, where 1 is the maximum; inactive = score below 0.9;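 note: reporter mRNA of an internal background marker read by RT-PCR and capillary electrophoresis; active means a rise in signal above the DMSO baseline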)
Summary of the method: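 Signal was mRNA induction detected as fluorescence after RT-PCR and capillary electrophoresis, analysed in the gain direction with DMSO as baseline. HepG2 cells transiently carrying reporter constructs received chemicals for 24 h.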

SMILES	AC50 [1]	outcome [2]	outcome [3]	outcome [4]
O=P(OC(CCl)CCl)(OC(CCl)CCl)OC(CCl)CCl	7.39 µM (active)	inactive	inactive	inactive
Clc1nc(Cl)c(Cl)c(Cl)c1Cl	–	inactive	–	–
Oc1ccc2c(c1)-c1ccccc1C2	–	–	inactive	inactive

Reference: PubChem BioAssay (EPA / NIEHS)
